Active and inactive are the calls of the source. The call rests on the fitted dose curve.

A short description of this assay: qHTS assay to identify small molecule agonists of the sonic hedgehog signaling (Shh) pathway (AID 1259368).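 Further: NIH/3T3-derived 3T3Gli1-Luc cells carrying a stable Gli1-driven firefly luciferase reporter; nearly all actives have a fitted effect of over 15% in size.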 To be noted: NIH/3T3 Gli1-Luc reporter, luciferase, 24 h; series mostly up to 92.4 µM. The text has this:
National Center for Advancing Translational Sciences [NCATS]
NIH Chemical Genomics Center [NCGC]
U.S. Environmental Protection Agency [EPA]
National Institutes of Environmental Health Sciences [NIEHS]
National Toxicology Program [NTP]
The sonic hedgehog (Shh) pathway is essential for normal embryonic development. Dysregulation of the Shh pathway can cause severe developmental defects in organs. Therefore chemicals that interfere with the pathway are potential developmental toxicants. A cell line designated 3T3Gli1-Luc (DMB/OARSA/CFSAN/FDA, Laurel, MD), a NIH/3T3 derived clone containing stably integrated Gli1-Luc reporter is used to detect chemical interference of the Shh pathway, by changes in the expression of the firefly Luc gene under the control of the Gli1 transcriptional response element. This cell line was used to screen Tox21 libraries for identifying and prioritizing the potential developmental toxicants that interfere Shh pathway.
3T3 Gli1-Luc cells were dispensed at 2,000 per well in 5uL of culture medium into white solid bottom 1536-well plates (Greiner Bio-One, Monroe, NC) using a Multidrop Combi (Thermo Scientific, Waltham, MA) dispenser. The assay plates were incubated at 37 C and 5% CO2 for 4hr, and then 23nL of compounds dissolved in DMSO and positive control were transferred using a Pintool station (Wako, San Diego, CA). The assay plates were incubated at 37C and 5% CO2 for 24hr. For luciferase read, 4uL of Amplite Luciferase reporter gene assay reagent (AAT Bioquest, Inc. Sunnyvale, CA) was added to each well of the assay plates using Flying Reagent Dispenser (FRD, Aurora Discovery, San Diego, CA) and incubated at room temperature for 30min. The luminescence signal was measured using a ViewLux plate reader (Perkin Elmer, Shelton, CT).
Background: qHTS replaces the single test concentration by a dilution series.
On to `Cc1cccc(C)c1NC(=O)CN1CCCC1=O`, for which the molecule was called inactive.

Turning to `C[C@H]1C(=O)O[C@@H]2CCN3CC=C(COC(=O)[C@](C)(O)[C@]1(C)O)[C@H]23`, the result was inactive.

As to `N#Cc1cccc(C#N)c1`, the result was inactive. Then `CN(C)C(=O)Nc1cccc(C(F)(F)F)c1`, with “inactive”; and `Cc1cc(Cl)ccc1OC(C)C(=O)O` (stereo not given), with “inactive”; and `ClC(Cl)c1ccccc1`, with “inactive”. With `CN(C)C(=O)C(c1ccccc1)c1ccccc1`, the outcome was inactive. With `CC(C)(C)C(=O)CCl`, the outcome was inactive. Then `Cc1ccc(N)cc1`, with “inactive”; and `CCCCCCCCCCCCCCCCCC(=O)O`, with “inactive”; and `Cc1ccccc1N`, with “inactive”. For `CC12CC1(C)C(=O)N(c1cc(Cl)cc(Cl)c1)C2=O` (stereo not given) the value was “inactive”; for `CCNc1nc(Cl)nc(NC(C)C)n1`, “inactive”. Then `COc1cc(-c2ccc(N)c(OC)c2)ccc1N`, with “inactive”; and `CCCCC(CC)C(=O)Cl` (stereo not given), with “inactive”. On to `C=CCN=C=S`, for which the molecule was called inactive. As to `OCCCCO`, the call was inactive.

On to `CCSC(=O)N1CCCCCC1`, for which the outcome was inactive. For `Oc1c(Br)cc(Br)cc1Br` the value was “inactive”; for `C=CC(=O)OCC(CC)CCCC` (stereo not given), “inactive”. Then `O=C(O)C(Br)Br`, with “inactive”; and `O=C/C=C/c1ccccc1`, with “inactive”; and `Nc1cc(Cl)cc(Cl)c1`, with “inactive”.

As for `Cc1ccc(N=C=O)cc1N=C=O`, the molecule was classed as inactive. For the molecule `CCOC(=O)CC(SP(=O)(OC)OC)C(=O)OCC` (stereo not given), the outcome was inactive. For `Cc1ccc(O)c(C)c1` the value was “inactive”; for `Nc1ccc([As](=O)(O)O)cc1`, “inactive”; for `N#CN=C(N)N`, “inactive”. Then `Cl/C=C/Cl`, with “inactive”.

Turning to `FC(F)(F)c1ccc(Cl)cc1`, the molecule was called inactive. For `O=[N+]([O-])c1ccc(Cl)cc1` the value was “inactive”. For `CC(C)CCCCCCOC(=O)c1ccccc1C(=O)OCCCCCCC(C)C` the value was “inactive”; for `CNC(=O)O/N=C/C(C)(C)SC`, “inactive”; for `O=C(O)COc1ccccc1`, “inactive”. For `OCc1ccco1` the value was “inactive”; for `CCOP(=S)(OCC)Oc1cc(C)nc(C(C)C)n1`, “inactive”; for `NNc1ccccc1`, “inactive”. For `Cc1cc(O)ccc1Cl`, the result was inactive. For `CCCOC(=O)c1ccccc1C(=O)OCCC` the value was “inactive”. For `CNCC(O)c1ccc(O)cc1` (stereo not given) the value was “inactive”.

The values above are taken from PubChem BioAssay (Tox21).
